IP6K1 inhibitor – Primary qHTS assay for small molecule inhibitors of Inositol hexaphosphate kinase 1 (IP6K1); Inositol hexakisphosphate kinase 1 (Homo sapiens), Q92551; IP6K1 kinase, ADP-Glo luminescence, 2 h; stronger effect = lower value; activity change, % (series mostly up to about 58 µM); hit rate 0.81% among 140,000; AID 1645851, 2021; in the data active = activity change below about -25%; also: % is scaled to controls: 0 for no effect and ±100 for the full control effect
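ADP-Glo luminescence measures ADP made by human IP6K1 during a 2 h RT reaction with ATP/IP6 (mix at 1.3 mM/130 uM); top library doses 57.5 and 19.1 uM final.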
KDM5B inhibitor – Primary screen for KDM5B Histone Demethylases FDH-coupled qHTS; KDM5B demethylase, FDH-coupled NADH fluorescence (FDH is formaldehyde dehydrogenase); hit rate 2.6% among 220,000; AID 1347165, 2019; Potency, µM (titrated, usually from 57.7 µM), most hits filed as inhibitors; active = well fitted inhibition curve with a large enough effect; inconclusive = small, poorly fitted or top-dose-only effect; inactive = no such curve, though single readings can be large or run the other way; also: potency is read from the fitted curve at half-maximal effect; 0% is about no effect; nearly all actives have a fitted effect of over 70% in size
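KDM5BΔAP (200 nM final) in 50 mM HEPES pH 7.5, 0.01% Tween-20 was preincubated 10 min at RT with compound over a concentration range. Substrate mix (H3K4me3 12.5 µM, α-KG 25 µM, Fe²⁺, ascorbate, NAD⁺, FDH) was added, and NADH fluorescence change over 30 min gave dose-response curves.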
An asterisk follows results filed as active; i = inactive; ? = inconclusive; . = no result shown. Shown are actives, neighbours in structure and some others; about 2.7% of the full set was active somewhere.

SMILES	IP6K1 inhibitor	KDM5B inhibitor
CN(C)c1ccc(S(=O)(=O)N2CCCCC2)cc1NCC(=O)Nc1ccc(N2CCCC2)cc1	.	i
Cc1ccc([S+](=O)([O-])N2CCC(n3cc[nH]c3=O)CC2)cc1	-7	.
CCOc1ccccc1NC(=O)C1CCCN1C(=O)C12CC3CC(CC(C3)C1)C2 (configuration not stated)	.	i
Cc1cc(N)c([N+](=O)[O-])cc1C	.	i
Cc1ccc(CNC(=O)N2CC(N(CC(C)C)C3CCN(C)CC3)C2)cc1	-10	.
O=C(CCc1nc2ccc(Cl)cc2[nH]1)N1CCc2c(nc3cc(-c4ccccc4)[nH]n3c2=O)C1	13	32µM*
CC(NC(=O)C1CCCc2ccccc21)c1ccc(Br)cc1 (configuration not stated)	.	i
N#Cc1ccc(NC(=O)C2CC(c3ccccc3)=NO2)cc1 (configuration not stated)	.	i
O=C1c2cnc(-c3cc4ccccc4o3)nc2OCCN1CC1CC1	-8	i
O=C(NCc1cccs1)c1nc2cccnc2n(C2CCCCC2)c1=O	8	.
CC(CCc1ccccc1)NC(=O)C1CCCO1 (configuration not stated)	.	i
O=C(NC[C@H]1O[C@@H](CC(=O)N2CCN(c3ccccn3)CC2)[C@H](O)[C@@H]1O)NC1CCCCC1	9	25µM*
CCC(C)NC(=O)CCc1ccc(C#N)cc1 (configuration not stated)	.	i
COc1ccc(C(=O)NCC2Cn3cccc3C(=O)N2C)cc1OC (configuration not stated)	9	i
COc1ccc(F)cc1-c1ccc(CN2CCCCC2C(=O)N2CCOCC2)cc1 (configuration not stated)	-5	.
Cc1ccc(NC(=O)c2cc(=O)c3cc(C)ccc3o2)c(C)c1	.	i
CCn1ccc(C(=O)N2CCC3(CC2)c2[nH]c4ccc(OC)cc4c2CCN3C)n1	4	22µM*
O=C1Nc2ccc(-c3ccc(Cl)cc3)cc2C(=O)N2CCN(C(=O)C3CCCCC3)C[C@H]12	-8	25µM*
O=C(O)CNS(=O)(=O)c1cccc(Br)c1	.	i
Cc1cc2c(-c3ccc(S(C)(=O)=O)cc3)nc(-c3c(C)noc3C)cc2[nH]1	-19	35µM*
COc1cc(N2CC(C(=O)O)CC2=O)cc(OC)c1OC (configuration not stated)	.	i
CC(Cc1cccnc1)Nc1cc(-c2ccccc2F)nc2ccnn12 (configuration not stated)	-15	28µM*
COc1ccc(-c2cnc(Nc3ccc(CN4CCN(C)CC4)cc3)c3c2CCO3)cn1	-23	?
O=C1CC2(CCN(C(=O)c3ccc(Cl)cc3)CC2)Oc2ccccc21	-8	?
O=C(NCC1Cn2cccc2CN1Cc1ccccc1)c1ccccn1 (configuration not stated)	-8	.
SMILES	IP6K1 inhibitor	KDM5B inhibitor
COc1ccc(-c2noc(C3CC(=O)N(c4ccccc4)C3)n2)c(OC)c1 (configuration not stated)	-10	i
CCc1noc(-c2ccn3c(CNC(=O)c4ccccc4F)nnc3c2)n1	40	i
COc1ccc(CCNC(=O)c2cc3c(N4CCSCC4)nc(C)cn3n2)cc1OC	10	?
COCCNC(=O)c1ccc2c(c1)N(C)C(CC(=O)NCCO)CO2 (configuration not stated)	2	28µM*
COCCN1Cc2ccc(NCC(C)C)nc2C(C)(C(=O)Nc2ccc(OC)cc2)C1 (configuration not stated)	24	?
COCCC(=O)N1CCCC(C(=O)N2CCN(c3ccccn3)CC2)CCNC(=O)CC1 (configuration not stated)	-9	28µM*
Cc1ccc(C(=O)N2CCC(n3cc(-c4nc(C5CC5)no4)nn3)C2)s1 (configuration not stated)	14	i
COc1ccc2oc(C(=O)OCC(=O)C34CC5CC(CC(C5)C3)C4)c(C)c2c1	.	i
CCOC(=O)[C@@H]1CN(C(=O)c2cccs2)[C@H]2c3ccccc3O[C@@H]12	11	.
CCN(CC)C(=O)C(=O)c1c(-c2ccccc2)n(C)c2ccccc12	.	i
CNCc1cc(Br)c(OCc2ccccc2)c(OC)c1	.	i
O=C(N[C@@H]1CCOC[C@H]1O)c1cnn2cc(CCO)cnc12	-8	28µM*
COc1ccc(Nc2cc(C(=O)NCC(OC)OC)c3ccccc3n2)cc1OC	.	i
CN(C)c1ccc(-c2ccnc(N[C@H]3CO[C@H]4[C@@H]3OC[C@H]4OC(=O)NC3CCCCC3)n2)cc1	-5	32µM*
CCC(Sc1nnc2c(Cl)cc(C(F)(F)F)cn12)C(=O)Nc1cc(C)on1 (configuration not stated)	.	i
COc1ccc(Nc2cc3c(cn2)CN(CCc2ccccc2)CCN3)cc1OC	-10	?
CSCC(=O)N[C@H]1CCN2C(=O)c3cc(-c4ccccc4)ccc3NC(=O)[C@H]12	5	i

Assay outcomes: PubChem BioAssay, National Center for Advancing Translational Sciences (NCATS)
